# The whole screen tested about 310,000 compounds, of which about 14,000 (4.5%) showed an effect of 50% or more. The effect is printed as a negative number. The full list was thinned out, with strong results kept by preference.
# Target: human ether-à-go-go-related gene (hERG) potassium channel (human, UniProt Q12809)
# Assay: primary screen, population patch clamp on CHO cells stably expressing hERG; higher = less effect of the substance
# 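Also: peak tail current of the secondary pulse compared with the same well before compound.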
# Sequence of human ether-à-go-go-related gene (hERG) potassium channel (Q12809 whole entry, looked up): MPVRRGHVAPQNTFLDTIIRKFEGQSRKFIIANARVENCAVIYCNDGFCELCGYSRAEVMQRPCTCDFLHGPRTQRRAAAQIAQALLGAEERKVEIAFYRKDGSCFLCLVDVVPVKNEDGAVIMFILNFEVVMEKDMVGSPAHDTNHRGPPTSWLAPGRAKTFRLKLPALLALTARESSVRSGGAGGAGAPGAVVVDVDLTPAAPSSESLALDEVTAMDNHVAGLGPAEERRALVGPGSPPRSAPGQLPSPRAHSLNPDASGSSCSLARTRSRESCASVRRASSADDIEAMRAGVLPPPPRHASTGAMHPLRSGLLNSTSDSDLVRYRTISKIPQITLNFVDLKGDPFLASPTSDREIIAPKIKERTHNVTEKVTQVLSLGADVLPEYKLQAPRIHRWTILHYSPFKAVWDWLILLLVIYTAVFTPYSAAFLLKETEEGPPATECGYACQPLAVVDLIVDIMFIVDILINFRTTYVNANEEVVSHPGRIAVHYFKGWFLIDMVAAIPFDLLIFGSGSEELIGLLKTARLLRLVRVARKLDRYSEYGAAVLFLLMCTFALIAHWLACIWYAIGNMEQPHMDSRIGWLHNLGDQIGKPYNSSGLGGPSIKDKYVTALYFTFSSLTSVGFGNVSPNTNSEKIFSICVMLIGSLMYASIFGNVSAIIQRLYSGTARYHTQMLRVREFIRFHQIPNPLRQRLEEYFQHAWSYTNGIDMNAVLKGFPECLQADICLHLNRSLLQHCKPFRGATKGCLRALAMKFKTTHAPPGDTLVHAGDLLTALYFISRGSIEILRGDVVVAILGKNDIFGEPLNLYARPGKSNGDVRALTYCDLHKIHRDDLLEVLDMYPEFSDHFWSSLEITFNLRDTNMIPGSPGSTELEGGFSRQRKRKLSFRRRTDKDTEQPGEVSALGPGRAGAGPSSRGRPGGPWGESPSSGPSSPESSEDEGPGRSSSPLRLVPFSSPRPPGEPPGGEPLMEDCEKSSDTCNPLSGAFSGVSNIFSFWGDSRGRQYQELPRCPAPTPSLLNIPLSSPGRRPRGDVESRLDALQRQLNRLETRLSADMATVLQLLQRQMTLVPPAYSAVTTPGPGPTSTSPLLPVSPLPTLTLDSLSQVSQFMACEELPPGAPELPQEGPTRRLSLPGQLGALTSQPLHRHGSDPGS
row,Structure (SMILES),"hERG current change (%, negative = inhibition) at 10uM"
1,CC1(C)CC(=O)C=C(Nc2ccccc2NC(=O)c2cnccn2)C1,-64.7%
2,Cc1ccc(CN(C(=O)COc2ccc(Br)cc2)C2CCS(=O)(=O)C2)o1 (stereo not shown),-33.5%
3,C=CCNC(=O)c1onc(CSc2ccc(F)cc2)c1C(=O)NCCOC,-43%
4,COc1ccc(NC(=O)C(NC(=O)CC2NC(=O)NC2=O)c2ccccc2)cc1 (stereo not shown),-2.49%
5,NC(=S)Nc1cc(Cl)cc(Cl)c1,17.1%
6,Cc1ccc(C(CNS(=O)(=O)c2ccccc2)N2CCN(C)CC2)cc1 (stereo not shown),-53.6%
7,CCn1c(=O)c(CCC(=O)N2CCN(c3ccccn3)CC2)c(C)c2c(C)nn(-c3ccccc3)c21,-17.8%
8,CCN1CCN(C(=O)Cc2c(C)n(C(=O)c3ccc(Cl)cc3)c3ccc(OC)cc23)CC1.Cl,-38.6%
9,Oc1ccc(N2CCN(Cc3ccc(OCCCN4CCCCC4)cc3)CC2)cc1,5.11%
10,Cc1nc2ccccc2n1C1CCN(Cc2nnnn2CCc2ccccc2)CC1.Cl,-68.6%
11,O=C(c1cc(S(=O)(=O)N2CCOCC2)ccc1F)N(CCc1ccccc1)Cc1ccccc1,-4.37%
12,COc1ccc(CN2CCC(C)CC2)cc1OCc1ccccc1,-49.6%
13,CC(=O)Nc1nc(S(=O)(=O)c2ccc(C)cc2)c(Cl)s1,-8.1%
14,Cc1ccc(S(=O)(=O)N2CCN(C(=O)c3cc(=O)c4ccccc4o3)CC2)cc1,-55%
15,O=C(C1=C[C@H](c2ccc3c(c2)OCO3)C[C@H](OCc2ccc(CO)cc2)O1)N1CCN(Cc2ccc3c(c2)OCO3)CC1,-17.2%
16,COc1ccccc1N1CCN(CCOc2c(OC)cccc2OC)CC1.Cl,-34.6%
17,CCC(C)NC(=O)CN(C1CCCCC1)S(C)(=O)=O (stereo not shown),9.11%
18,Cc1ccc(N2CCN(C(=O)c3cc(-c4ccc(F)cc4)[nH]c3C)CC2C)cc1 (stereo not shown),-13.3%
19,Cc1cc(C)c2c(Cn3ccnc3)cc(=O)oc2c1,1.13%
20,O=C(CCC(=O)c1ccc(F)cc1)Nc1ccccc1Cl,1.71%
21,COc1cccc(CN2CCC(Oc3ccc(C(=O)N4CCCCC4)cc3)CC2)c1,-25.3%
22,CC(C)(C)OC(=O)NCCCC1=CC2=CC(=O)C(C)(OC(=O)c3ccco3)C(=O)C2=CO1 (stereo not shown),5.99%
23,CN1CCN(C(CNC(=O)c2ccc(Br)o2)c2ccc(F)cc2)CC1 (stereo not shown),-17.5%

row,Structure (SMILES),"hERG current change (%, negative = inhibition) at 10uM"
1,O=c1cc(CSc2nnc(-c3cccs3)n2Cc2ccccc2)nc2sc3ccccc3n12,-53.5%
2,COc1cc(NC(=O)c2ccc3c(c2)OCO3)ccc1NC(=O)c1ccco1,10.4%
3,O=c1[nH]c(CN2CCCC2)nc2sc3c(c12)CCC3,20.5%
4,CSCCC(=O)N(C)CC1CCCN(CCc2cccc(C(F)(F)F)c2)C1 (stereo not shown),-74.6%
5,O=C1c2ccccc2S(=O)(=O)N1CC(O)Cn1c2ccccc2c2ccccc21 (stereo not shown),3.03%
6,Cc1cccc(C)c1NS(=O)(=O)c1c(C)[nH]c(=O)[nH]c1=O,-14.2%
7,CCc1cc(=O)oc2c(C)c(OCC(=O)N3C[C@H]4C[C@@H](C3)c3cccc(=O)n3C4)ccc12,5.08%
8,CCCCN(CC)CCNC(=O)C1CCN(S(=O)(=O)c2cccc3nsnc23)CC1,-11%
9,CCCN(Cc1cc2ccccc2[nH]c1=O)C(=O)c1cccc([N+](=O)[O-])c1,-16.8%
10,O=C(c1ccco1)N1CCN(c2ccc(F)cc2)CC1,-0.235%
11,COc1ccc(NC(=O)NCc2ccc3c(c2)OCO3)c(OC)c1,11.5%
12,Cc1oc(-c2ccc(Cl)cc2)nc1CN1CCC(C(=O)NCCCN2CCOCC2)CC1,-26.5%
13,CCN(CC(=O)NCc1ccc(F)cc1)C(=O)COc1ccc2ccccc2c1,-70.5%
14,CC(=O)N1CCN(CC(=O)Nc2cc([N+](=O)[O-])ccc2Cl)CC1,15.5%
15,O=C(NCc1ccncc1)C1CCN(S(=O)(=O)c2cc(Cl)ccc2Cl)CC1,-18.9%
16,CCN(CC)CCOc1nc(C)nc2c1oc1ccccc12.Cl,-64.6%
17,O=C(c1ccc2c(=O)n3c(nc2c1)CCCCC3)N1CCN(c2ccc([N+](=O)[O-])cc2)CC1,-73%
18,O=C1N(Cc2cccnc2)C[C@@H]2C[C@@H](c3ccc(-c4ccccc4)cc3)N3CCC[C@@]123,-71.3%
19,CC(C)CN1CCN(Cc2ccc(C#CC(C)(C)O)cc2)CC1CCO (stereo not shown),8.57%
20,O=C(Nc1nc(-c2ccccn2)cs1)c1cccc(-n2cnnn2)c1,-5.61%
21,CCOC(=O)c1sc(=S)n(C)c1NC(=O)c1cccc(Br)c1,5.67%
22,Cl.OC(c1ccccc1)(c1ccccc1)C1CN2CCC1CC2 (stereo not shown),-45.2%
23,CC1CCN(CC(=O)Nc2ccc(N3CCCCCC3)cc2)CC1.O=C(O)C(=O)O,-14.1%

row,Structure (SMILES),"hERG current change (%, negative = inhibition) at 10uM"
1,O=C(c1ccc(OC2CCN(Cc3cccc(F)c3)CC2)cc1)N1CCCCC1,-23.4%
2,O=C(NCc1ccon1)C1CCC(=O)N(CCc2ccc(Cl)cc2)C1 (stereo not shown),-37.2%
3,CCOC(=O)N1CCC(NC(=O)CSCc2nc(-c3ccc(OC)c(OC)c3)oc2C)CC1,-2.5%
4,COc1cc(NS(=O)(=O)c2ccc(N)cc2)nc(OC)n1,9.57%
5,C/C(=C\c1ccccc1)CN1CCN(c2ccccc2)CC1,-3.31%
6,CCN(CC)CCCN(Cc1cc2cc3c(cc2[nH]c1=O)OCCO3)C(=O)Nc1ccc(F)cc1,-61.6%
7,COc1ccc2c(C)c(CC(=O)N3C[C@H]4C[C@@H](C3)c3cccc(=O)n3C4)c(=O)oc2c1C,-3.48%
8,COc1cccc(C(=O)Nc2nc3ccccc3s2)c1,4.88%
9,FC(F)(F)c1cc(-c2cccs2)nc(-n2cc(Cl)cn2)n1,0.253%
10,COc1cccc(Nc2ncccc2C(=O)O)c1,9.1%
11,COc1cccc(NC(=O)C2(S(=O)(=O)c3ccc(Cl)cc3)CC2)c1,-15.9%
12,CCCn1c2ccccc2c2nc3ccccc3nc21,13%
13,COc1ccc(/C=C(\NC(=O)c2ccccc2)C(=O)NCc2cccnc2)cc1,-70.5%
14,Cc1nc2c(-c3ccc(F)cc3)cnn2c(N)c1-c1ccc(F)cc1,23.3%
15,CC(C)CC(=O)Nc1ccccc1-c1nnn(CC(=O)N2CCOCC2)n1,-2.78%
16,O=C(C1CCN(Cc2cn[nH]c2-c2ccc(F)cc2F)CC1)N1CCOCC1,8.72%
17,CCOC(=O)C(C)/C(C)=N/NC(N)=S (stereo not shown),14.4%
18,Cl.O=C(c1cccc(S(=O)(=O)N2CCCCC2)c1)N1CCN(Cc2ccccc2)CC1,-56.6%
19,COc1ccc(COc2cc(-c3cccc(OC)c3)nc3ccc(NC(=O)C(C)C)cc23)cc1,3.04%
20,CCCCc1cc(=O)oc2c(C)c(OCC(=O)N3CCCC3)ccc12,-64.8%
21,O=C(Nc1ccc2nc(-c3ccc4nc[nH]c4c3)[nH]c2c1)c1cccs1,17.1%
22,CCC(C)Sc1nc2c(c(=O)[nH]c(=O)n2C)n1Cc1ccc(Cl)cc1 (stereo not shown),1.92%
23,CS(=O)(=O)O.c1ccc(-c2ccc3c(c2)c2c4n3CCN=C4CCC2)cc1,-61.5%

row,Structure (SMILES),"hERG current change (%, negative = inhibition) at 10uM"
1,CCOC(=O)c1c(NC(=S)N2CCOCC2)sc2c1CCN(C(=O)OCC)C2,-1.31%
2,Cc1ccc(S(=O)(=O)N2CCN(C(=O)c3ccco3)CC2)cc1,1.15%
3,Cc1c(CCC(=O)NCC(=O)NCC(=O)O)c(=O)oc2cc3oc4c(c3cc12)CCCC4,4.87%
4,Cc1ccc(-c2cnc(SCC(=O)N3CCCc4ccccc43)n2C)cc1,-50.8%
5,COc1cc(OC)cc(C(=O)NCCOc2ccccc2)c1,-17.6%
6,COc1ccc(-c2[nH]ncc2CN2CCC(C(=O)c3ccc(F)cc3)CC2)cc1,-76.2%
7,COc1ccc(C(CNC(=O)c2[nH]c(C)c(C(C)=O)c2C)N2CCOCC2)cc1 (stereo not shown),-4.61%
8,FC(F)(F)c1ccc(-c2csc(-c3ccno3)n2)cc1,1.72%
9,COC(=O)Nc1ccc2c(c1)N(C(=O)CCN1CCOCC1)c1ccccc1S2.Cl,2.68%
10,CSc1n[nH]c2nc3c(c(=O)n12)C1(CCCCC1)Cc1ccccc1-3,-13%
11,COc1cc(NC(=O)c2cccnc2SC)cc(OC)c1,10.2%
12,COC(=O)c1ccc(N2CCN(S(=O)(=O)c3c(C)cc(C)cc3C)CC2)c([N+](=O)[O-])c1,21.4%
13,Cc1nnc(SC(C)C(=O)Nc2ccc(S(=O)(=O)N3CCCCC3)cc2)s1 (stereo not shown),-18.4%
14,CCOC(=O)C1=C(c2ccccc2)NC(=S)NC1c1ccc(Cl)cc1 (stereo not shown),0.162%
15,O=C(c1nn(Cc2ccccc2)c(=O)c2ccccc12)N1CCN(C/C=C/c2ccccc2)CC1,-57.7%
16,Cc1nc(SCC(N)=O)[nH]c(=O)c1Cc1ccc(OC(C)C)cc1,3.98%
17,C[N+]12CCC(CC1)C(C(O)(c1cccc(Cl)c1)c1cccc(Cl)c1)C2.[I-] (stereo not shown),13.6%
18,CCCC(=O)NC(=S)N1CCN(c2ccc([N+](=O)[O-])cc2)CC1,-20.7%
19,CN1CCN(CCCN2c3ccccc3Sc3ccc(C(F)(F)F)cc32)CC1.Cl,-30.4%
20,CSc1ccccc1OCc1cc(C(=O)N2CCC[C@H]2C(N)=O)no1,5.26%
21,CN(C)c1ccc(C(CNS(=O)(=O)c2ccc([N+](=O)[O-])cc2)N2CCOCC2)cc1 (stereo not shown),-25.9%
22,Cc1cccc(N(CC(=O)N2CCCC2)S(=O)(=O)c2ccccc2)c1,-34.7%
